We go through 39 compounds from PubChem BioAssay (EPA / NIEHS).

For orientation: AC50 means the midpoint of the concentration-response curve, whichever way the signal moves.

Structures are written as SMILES. Some structures have more than one record in an assay (separate samples or runs), and their calls can disagree. The source made the active and inactive calls. The calls were made as follows: active = hit-call score of the fitted dose curve at least 0.9, where 1 is the maximum; inactive = score below 0.9.

This assay can be described thus: ATG_NFI_CIS: Attagene CIS-FACTORIAL HepG2 Assay for human Nuclear Factor I (NFI) (AID 2282989). To be noted: HepG2 cis-regulatory reporter, NFI response element transcription; actives raise or lower the signal. On the procedure:
ATG_CIS is a cell-based, multiplexed-readout assay that uses HepG2, a human liver cell line, with measurements taken at 24 hours after chemical dosing in a 24-well plate.ATG_NFI_CIS is one of 52 assay component(s) measured or calculated from the ATG_CIS assay. It is designed to make measurements of mRNA induction, a form of inducible reporter, as detected with fluorescence intensity signals by Reverse transcription polymerase chain reaction (RT-PCR) and Capillary electrophoresis technology.Data from the assay component ATG_NFI_CIS was analyzed into 1 assay endpoint. This assay endpoint, ATG_NFI_CIS, was analyzed with bidirectional fitting relative to DMSO as the negative control and baseline of activity. Using a type of inducible reporter, measures of mRNA for gain or loss-of-signal activity can be used to understand the reporter gene at the transcription factor-level as they relate to the gene NFIA. Furthermore, this assay endpoint can be referred to as a primary readout, because this assay has produced multiple assay endpoints where this one serves a reporter gene function. To generalize the intended target to other relatable targets, this assay endpoint is annotated to the dna binding intended target family, where the subfamily is nuclear factor I.
Human liver HepG2 cells are transiently transfected with multiple reporter transcription units (MRTUs) in 6-well plates using FuGene 6 reagent (Roche; 3 ml FuGene/1 mg DNA). The MRTU constructs are regulated by a cis-regulating element (promoter). […] A major difference between the CIS and TRANS system is that in CIS activities of endogenous TFs are measured, whereas the TRANS assay evaluates changes in activities of exogenous, chimeric NR-Gal4 proteins. […] At the end of 24 hour incubation, total RNA was isolated using TriZol reagent (Invitrogen). The isolated RNA is then reverse-transcribed using oligo(dT) primer and Mo-MLV reverse transcriptase (Invitrogen) with DNAse I (Ambion) treatment for 30 min. The one-tenth of the produced cDNA was amplified by PCR using Taq DNA polymerase (Invitrogen) and two reporter sequence-specific primers. The PCR products were fluorescently labeled by primer extension with 6-arboxyfluorescein (6-FAM) 5'-labeled reporter sequence-specific primer (2 min at 95 C, 20 s at 68 C and 10 min at 72 C) and these products were digested with 5U of HpaI (New England Biolabs) for 2h at 37 C. The fragments were purified using Qiaquick PCR columns (Qiagen), analyzed on an ABI 3130xL genetic analyzer (Applied Biosystems) with peak positions identified by using a set of X-rhodamine (ROX)-labeled MapMarker1000 molecular weight standards (BioVentures). The raw capillary electrophoresis data was processed using Attagraph software (Attagene).
In the case of `CCC(=O)C=Cc1ccc(OC)cc1`, the result was inactive.
As to `O=P(O)(O)CCC(F)(F)C(F)(F)C(F)(F)C(F)(F)C(F)(F)C(F)(F)F`, the outcome was inactive.
In the case of `CCCCCCCCC(C)=O`, the compound was classed as inactive.
As for `C[N+](C)(CCCNS(=O)(=O)CCC(F)(F)C(F)(F)C(F)(F)C(F)(F)C(F)(F)C(F)(F)F)CC(=O)[O-]`, the outcome was inactive.
In the case of `CC[N+](CC)(CC)Cc1ccccc1`, the compound was classed as inactive.
Regarding `CCN(CCC#N)c1ccccc1`, the call was inactive.
With `CC(C)(C)c1ccc(CCC=O)cc1`, the call was inactive.
Turning to `O=c1cc(-c2ccccc2)oc2ccc3ccccc3c12`, the result was inactive.
As for `Nc1ccn([C@@H]2O[C@H](CO)[C@@H](O)C2O)c(=O)n1` (stereo not given in full), the compound was called inactive.
On the same count and under the same terms, the result for `O=C(O)CCC(F)(F)C(F)(F)C(F)(F)C(F)(F)C(F)(F)C(F)(F)F` reads “inactive”.
For `FC1(F)C=CC(F)(F)C1(F)F`, the compound was called inactive.
With `CNNCc1ccc(C(=O)NC(C)C)cc1`, the call was inactive.
For the compound `OCC1CCC(CO)CC1` (stereo not given), the result was inactive.
As for `Oc1ccc(Cc2ccccc2O)cc1`, the result was inactive.
On to `Clc1ccc(Nc2nnc(Cc3ccncc3)c3ccccc23)cc1`, for which the compound was classed as inactive.
For the compound `Cc1ccccc1C(OCCN(C)C)c1ccccc1` (stereo not given), the result was inactive.
`O=C(CC(=O)C(F)(F)C(F)(F)C(F)(F)F)c1cccs1`: the compound was called inactive.
`C/C=C/C(=O)C1=C(C)CCCC1(C)C`: the AC50 was 65.1 µM (active).
Take `CN(C)c1ccc(C(=C2C=CC(=[N+](C)C)C=C2)c2ccccc2)cc1`: the AC50 is 5.55 µM (active) and the compound was classed as inactive.
For `COc1cccc(O)c1`, the call was inactive.
`FC(F)=C(F)C(F)(F)C(F)(F)C(F)(F)C(F)F`: the compound was classed as inactive.
Take `O=C(NCc1ncc(C(F)(F)F)cc1Cl)c1c(Cl)cccc1Cl`: the outcome was inactive.
As to `Cc1ccc(S(=O)(=O)O)cc1`, the result was inactive.
With `Cc1cc(C(=C2C=CC(=Nc3ccc(S(=O)(=O)O)cc3)C=C2)c2ccc(Nc3ccc(S(=O)(=O)O)cc3)cc2)cc(S(=O)(=O)O)c1N`, the outcome was inactive.
On to `c1ccc(CNc2ncnc3c2ncn3C2CCCCO2)cc1` (stereo not given), for which the outcome was inactive.
For the compound `CN(Cc1cnc2nc(N)nc(N)c2n1)c1ccc(C(=O)N[C@@H](CCC(=O)O)C(=O)O)cc1`, the compound was classed as inactive.
`C=CC(=O)OCCC(F)(F)C(F)(F)C(F)(F)C(F)(F)C(F)(F)C(F)(F)C(F)(F)C(F)(F)F`: the result was inactive.
On the same count and under the same terms, the result for `CCCCCCCC(OC)OC` reads “inactive”.
Regarding `OCCN1CN(CCO)CN(CCO)C1`, the AC50 is 144 µM (active).
Take `O=C(O)C(=O)O`: the call was inactive.
With `CCCCCCCCCCCC(=O)O`, the outcome was inactive.
On to `c1cc2cccc3c4cccc5cccc(c(c1)c23)c54`, for which the outcome was inactive.
Regarding `CCCCCc1ccc(O)cc1`, the outcome was inactive.
Still for that read-out and setting: with `CCCCCCCCCCCCCCCC(=O)OC` the entry was “inactive”; with `O=S(=O)(O)C(F)(F)C(F)(F)C(F)(F)C(F)(F)C(F)(F)C(F)(F)C(F)(F)C(F)(F)C(F)(F)C(F)(F)F`, “inactive”.
As to `CCc1ccccc1O`, the call was inactive.
In the case of `O=CC(F)(F)C(F)(F)C(F)(F)F`, the outcome was inactive.
On to `Oc1c(Cl)cc(Cl)cc1Sc1cc(Cl)cc(Cl)c1O`, for which the compound was classed as inactive.
On to `c1cc[nH]c1`, for which the outcome was inactive.
